The record followed here is PubChem BioAssay (NCI).

Values joined by “and” are separate entries in the source; they are usually repeats but may differ in a detail not shown here. Identical values can stand only once. Compounds without any hit were thinned out: in the full panel of roughly 83,000, 20% have a hit.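 For each line, cells grew in 96-well plates with the test compound present at a single concentration for 48 hours.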 Unmarked numbers belong to inactive results. Active and inactive are the calls of the source. The calls were made as follows: active = growth percent below 10; inactive = the rest.

The assay deals with MDA-MB-468 breast. Briefly: NCI-60 one-dose screen, 48 h (100 = growth as untreated, 0 = no growth, -100 = all killed). To be noted: 10 µM unless noted.
As for `CC(=O)OCC1OC(OC(C)=O)C(OC(C)=O)C(OC(C)=O)C1OC(C)=O` (stereo not given), the growth is 95.5% and 108%.
The figure for `COc1cc(-c2nn(-c3ccc(Br)cc3)cc2CO)ccc1O` is 96.1%.
As for `Cc1ccc2nc(NC(=O)CSc3nc(Cl)c(C#N)c(-c4ccccc4)n3)sc2c1`, the growth is 87.5%.
Turning to `Nc1nc2ccccc2c2c(=O)c3ccc(Cl)cc3sc12`, the growth was 3.53% (active).
As for `CCOC(=O)/C=C/C(=O)[C@H](CC(C)C)NC(=O)[C@H](Cc1ccccc1)NC(=O)OCc1ccccc1`, the figure is -21.5% (active); as for `S=C(Nc1ccccc1)c1ccccn1`, 101%.
Consider `CCN(CC)c1ccc2c(c1)OS(=O)(=O)N=C2`, for which the growth is 111%.
The figure for `C[N+]1(CC2CO2)CCCCCC1` (stereo not given) is 103%.
As for `O=C(O)C[C@H](O)C[C@H](O)/C=C/c1c(C2CC2)nc2ccccc2c1-c1ccc(F)cc1`, the figure is 75.1%; as for `O=S(=O)(NCCCNc1nccc(-c2c(-c3ccc(F)c(O)c3)nc3sccn23)n1)c1ccccc1`, 82.4%; as for `CCCN(CCC)C(=O)[C@H](CC)[C@@H]1CC[C@@H](C)[C@@H]([C@H](C)[C@@H](O)[C@@H](C)C(=O)[C@H](CC)C2O[C@]3(C=C[C@@H](O)[C@]4(CC[C@@](C)([C@H]5CC[C@](O)(CC)[C@H](C)O5)O4)O3)[C@H](C)C[C@@H]2C)O1` (stereo not given in full), -24.6% (active).
Take `CSc1nccc(-c2c(-c3ccc(F)c(OCc4ccc(F)cc4)c3)nc3sccn23)n1`: the growth was 23.3%.
For the compound `O=C1CCC(N2C(=O)c3ccc(NS(=O)(=O)c4ccccc4OC(F)(F)F)cc3C2=O)C(=O)N1` (stereo not given), the growth was 10.1%.
On to `Cc1ccc(C(=O)NCCCNc2nccc(-n3ccc4cccnc43)n2)cc1`, for which the growth is 95.6%.
Turning to `O=C(CC1(O)C(=O)Nc2ccc(Br)cc21)c1ccc(Cl)cc1` (stereo not given), the growth was 100%.
For the compound `CN(Cc1cccc(C(F)(F)F)c1)C(=O)[C@@H](CC(=O)N1CCC(N2CCCCC2)CC1)N1C(=O)[C@@H](N2C(=O)OC[C@@H]2c2ccccc2)[C@H]1/C=C/c1ccccc1`, the growth is 60.5%.
The figure for `COc1cc(/C=N\Nc2ccccc2)ccc1OC(=O)c1ccccc1` is 44.2%; for `COc1cnc2c(c1)C(=O)c1c-2n(CCCNC(C)C)c(=O)c2cc(F)ccc12` it is -63.6% (active); for `C[C@H]1[C@@H]2[C@H]3CC[C@@H]4[C@@]5(C)Cc6c([nH]c7ccccc67)C(C)(C)[C@@H]5CC[C@@]4(C)[C@]3(C)CC[C@]23CO[C@]1(C)[C@@H](C(=O)/C=C/c1ccccn1)C3` it is 99.3%.
Consider `CCC(c1ccc(O)cc1)C(CC)c1ccc(O)c(F)c1` (stereo not given), for which the growth is 69.5%.
In the case of `CCCCCCCCCC(C)NC(=O)CCl` (stereo not given), the growth is 95.4%.
For `C#CCn1c(-c2cc(OC)c(OC)cc2Br)nc(-c2ccccc2)c1-c1ccccc1`, the growth was 5.05% (active).
Take `O=C(O[C@@H]1Cc2c(O)cc(O)cc2O[C@@H]1c1cc(O)c(O)c(O)c1)c1cc(O)c2c(c1)OCO2`: the growth was 109%.
`Cc1ncc(C(=O)Nc2ccc(CN3CCN(C)CC3)c(C(F)(F)F)c2)cc1C#Cc1c(N)ncc2ccc(C#N)cc12`: the growth is 98.5%.
Regarding `COc1ccc(-c2c(-c3cc(OC)c(OC)c(OC)c3)noc2N)cc1`, the growth was -5.06% (active).
As for `CC(=O)OCCO`, the growth is 98.6%.
In the case of `CCOC(=O)c1cnn(CC(C)O)c1NC(=O)NCc1ccccc1C(F)(F)F` (stereo not given), the growth is 103%.
As for `COc1ccc2c(O)c(/C=C3\N=Nc4ncccc43)oc2c1C[C@H]1CCNC[C@H]1F`, the growth is -39% (active).
For the compound `Cn1cnc2c1c(=O)n(CCC(=O)Nc1ccc(F)cc1)c(=O)n2C`, the growth was 113%.
As for `CN(C)c1ccc(/C=N/N=C(N)N)cc1`, the figure is 33%; as for `CC(=O)OCC1OC(n2cnc3c(=S)nc(N)[nH]c32)C(OC(C)=O)C1OC(C)=O` (stereo not given), 68.5%.
Turning to `CSc1nc(=S)c2nc(SC)n(-c3ccccc3)c2[nH]1`, the growth is 91.1%.
`COc1c(B(O)O)cccc1-c1nc2c(F)cc3n[nH]c(C)c3c2c2c1CCCC2`: the growth was -7.26% (active).
Consider `COc1ccc(/C=c2\c(=O)n(-c3ccccc3)c3nn4c(=O)c(=O)[nH]nc4n23)cc1`, for which the growth was 112%.
On to `Cc1nc2ncccc2nc1Nc1ccc(S(=O)(=O)Nc2cncs2)cc1`, for which the growth is 97.7%.
In the case of `CC1=Nc2cnc(Nc3ccc(N4CCCCC4)cc3)nc2Nc2ccccc21`, the growth was 54.9%.
For the compound `OCC1OC(n2cnc3c(N/N=C\c4ccccn4)ncnc32)C(O)C1O` (stereo not given), the growth was -24% (active).
Turning to `N#Cc1c(-c2cccc([N+](=O)[O-])c2)nc(SCC(=O)c2ccc(Cl)cc2)[nH]c1=O`, the growth is 110%.
As for `CC(=O)C1=C(O)C=C2Oc3c(C(=O)/C=C/c4ccccc4)c(O)c(C)c(O)c3[C@]2(C)C1=O`, the growth is 30.3%.
For the compound `Cc1nn(-c2ccccc2)c(N2CCCCC2)c1/C=N/NC(=O)Cn1c(=O)sc2ccccc21`, the growth is 85.5%.
